Hits are enriched below; roughly 2.2% of the tested compounds scored in any of these assays.
aSyn 5UTR inh: 5' untranslated region of α-synuclein, MLPCN primary screen | alpha-synuclein 5'UTR reporter, inhibitor activity | inhibition, % (tested at 7.5 µM) | 300,000 tested, 0.82% active | AID 1813; in the data active = inhibition above about 60%;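 note: H4 neuroglioblastoma cells stably carrying SNCA 5'UTR luciferase fusion; 0% = DMSO wells and 100% = positive control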
KLF5 inh: inhibitors of KLF5 expression; 290,000 tested, 0.23% active; DLD-1 KLF5 promoter-luciferase reporter, luminescence; AID 1700; inhibition, % at 5 µM;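 active = inhibition above a per-plate limit of that plate's mean compound inhibition plus 3 SD, cut at about 60% in these data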;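 note: 0% = DMSO wells and 100% = LY294002 at 200 µM; higher means less KLF5 promoter-driven luciferase light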
BaF3 parental: counter-screen for JAK2V617F inhibitors: parental Ba/F3 viability inhibitors; inhibition, % at 5.6 µM; CellTiter-Glo ATP luminescence; 220,000 tested, 1.1% active;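 active = inhibition above a per-campaign cutoff, the mean inhibition of all tested compounds plus 3 SD, cut at about 27% in these data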;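 note: 0% = DMSO wells and 100% = JAK Inhibitor I control wells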
APP 5UTR inh: APP translation inhibition | SH-SY5Y APP 5'UTR-luciferase reporter, luminescence | inhibition, % at 2 µM | 190,000 tested, 0.82% active | AID 1285;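 active = inhibition above a set limit, derived from the sample mean plus 3 SD, cut at about 45% in these data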
IEC-6 tox: kills IEC-6 intestinal cells in KLF5 counter-screen | IEC-6 cytotoxicity, luminescence viability | inhibition, % at 5 µM | 290,000 tested, 0.78% active | AID 1825;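 note: 0% = plate median of test compound wells and 100% = cytotoxic reference compound wells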
Ba/F3 V617F tox: reduce viability of Ba/F3 cells dependent on JAK2V617F; AID 1446; Ba/F3 EpoR-JAK2V617F viability, ATP luminescence; 220,000 tested, 1.1% active; inhibition, % at 5.6 µM;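 active = inhibition above the campaign mean plus 3 SD over all tested compounds, cut at about 24% in these data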;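 note: cytokine-independent growth of Ba/F3 cells driven by EpoR plus mutant JAK2; 0% = DMSO-treated cells and 100% = JAK inhibitor I control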
IEC-6 cytotox cf: confirmation of cytotoxic compounds in rat IEC-6 intestinal epithelial cells | IEC-6 rat intestinal epithelial viability, luminescence | shares compounds with IEC-6 tox | 1,900 tested, 63% active | inhibition, % at 5 µM;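 note: 0% = vehicle and 100% = reference cytotoxic drug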
An asterisk follows results filed as active; . = not tested or not shown. Cut-off read from the data, not from the text of the source, unless noted: active = inhibition above about 22%; inactive = the rest.

SMILES | aSyn 5UTR inh | KLF5 inh | BaF3 parental | APP 5UTR inh | IEC-6 tox | Ba/F3 V617F tox | IEC-6 cytotox cf
O=C1c2cccc3cccc(c23)C(=O)N1Cc1cccnc1 | 14.5 | 9.5 | -4.1 | . | 4.4 | 3.7 | .
COc1cccc(C(=O)N2N=C(c3ccccn3)CC2(O)C(F)(F)F)c1 (configuration not stated) | 60.6 | -15.6 | -0.8 | . | 24.5* | -0.9 | 11.5
Cc1cc(Cl)cc(C)c1OCCn1ccnc1 | 3.5 | 37.7 | . | . | 43.5* | . | 14.3
COc1ccc(N2CC(C(=O)NCc3n[nH]c(=O)c4ccccc34)CC2=O)cc1 (configuration not stated) | 28.4 | . | . | . | . | . | .
C/C(=N\NC(=O)c1cc(C)oc1C)c1ccc2ccccc2c1 | -51.4 | -14.3 | . | . | 12.7 | . | .
Cc1ccc(S(=O)(=O)N(CC(=O)N(C(C)C)C(C)C)C(=O)N2CCN(C)CC2)cc1 | -1.0 | -6.8 | . | . | -4.6 | . | .
CCOC(=O)c1[nH]c(C)c(C(=O)Nc2ccccc2C)c1C | -27.2 | 47.3 | 66.5* | 84.2* | 56.1* | 71.0* | 51.1*
O=C(NN(c1ccccc1)c1ccccc1)c1ccc([N+](=O)[O-])o1 | -83.2 | -7.2 | 5.5 | -18.1 | 26.9* | 3.6 | 14.7
Cc1ccc(NC(=O)c2nc(S(=O)(=O)Cc3ccccc3C)ncc2Cl)cc1C | 38.8 | 6.0 | . | . | 31.2* | . | 16.3
CC(C)(C)OC(=O)N1CCC(c2c(C(=O)NCC3CCN(C4CCCC4)C3)cnn2-c2ccc(F)cc2)CC1 (configuration not stated) | 9.3 | -4.2 | . | . | -2.1 | . | .
CCn1c(Cl)c(C=O)s/c1=N\S(=O)(=O)c1ccccc1 | -55.2 | 21.8 | 102.8* | . | 95.6* | 99.0* | 90.7*
Cc1cc(C)cc(NC(=O)c2ccc([N+](=O)[O-])o2)c1 | -30.9 | 9.3 | 58.6* | 70.7* | 102.8* | 95.2* | 24.2*
O=C(N/N=C/C(Br)=C/c1ccccc1)c1n[nH]c2c1CCC2 | -19.4 | -48.7 | 91.7* | . | 94.0* | 92.0* | 2.8
CCOC(=O)c1[nH]c(C)c(C(=O)c2ccc(C)cc2)c1C | 36.5 | 15.7 | 77.4* | 94.9* | 81.7* | 77.8* | 62.2*
ClC(Cl)(Cl)c1nc2ccccc2n2nncc12 | 28.7 | 31.4 | . | . | 82.5* | . | 31.1*
CC(C)(C)C(=O)Cn1ncc(N2CCCC2)c(Br)c1=O | -71.5 | -73.7 | 3.0 | -39.4 | -6.6 | -3.6 | .
Cc1cc(NC(=O)c2cc(-c3ccncc3)nc3c(C)cccc23)no1 | 32.1 | 33.7 | 50.4* | 83.6* | 59.7* | 41.4* | 43.8*
Cc1ccc(Cl)cc1NC(=S)N1CCCCCC1 | . | -20.1 | . | . | -0.8 | . | .
Nc1c(Cl)c(Cl)nc(C(=O)OCC(=O)N2CCCC2=O)c1Cl | 2.6 | . | . | . | . | . | .
COc1cc(/C=C/c2ccc3cccc(O)c3n2)cc(Br)c1OC | -81.1 | -62.8 | . | . | -0.9 | . | .
CC1(C)CCC[C@]2(C)C(CS(=O)c3ccccc3)=C(C=O)CC[C@@H]12 (some centres not stated) | -0.6 | . | . | . | . | . | .
Cc1ccc2nc(NC(=O)c3ccc(-c4nc5ccccc5s4)s3)sc2c1 | . | 13.7 | 4.3 | 1.0 | -8.0 | 0.1 | .
COc1ccc(NS(=O)(=O)c2cccc(C(=O)N3CCCC3)c2)cc1 | -7.5 | . | . | . | . | . | .
COc1cccc(Oc2cnc(N)nc2-c2ccc(OC)cc2O)c1 | 54.5 | 35.4 | 62.1* | 60.8* | 45.4* | 68.4* | 33.0*
O=C(c1ccccc1)c1c2c(cc3sc4ccccc4[n+]13)-c1cccc3cccc-2c13 | . | -9.4 | 68.3* | -35.9 | 39.1* | 85.8* | 17.8
SMILES | aSyn 5UTR inh | KLF5 inh | BaF3 parental | APP 5UTR inh | IEC-6 tox | Ba/F3 V617F tox | IEC-6 cytotox cf
CCOC(=O)C1(CCOc2ccccc2)CCN(CC(O)CO)CC1 (configuration not stated) | 9.8 | -10.8 | . | . | -1.0 | . | .
COc1cccc(CN2CCC(C(=O)Nc3ccc(-c4cccc(C)c4)cc3)CC2)c1O | -29.2 | -59.3 | . | . | 2.4 | . | .
CCOc1ccc(Nc2c3ccccc3nc3ccccc23)cc1 | -94.3 | 40.0 | 68.2* | . | 72.0* | 75.7* | 44.3*
COc1ccc(OC)c(CCNC(=O)CC2(CC3=NS(=O)(=O)c4ccccc4N3)CCCC2)c1 | 23.7 | -21.7 | . | . | 5.4 | . | .
COc1ccc(Nc2ncnc3scc(-c4ccc(OC)cc4)c23)cc1 | -42.3 | -11.5 | 5.7 | -4.0 | 23.6* | 1.3 | 20.2
Cc1[nH]c2ccc(-c3n[nH]c(=S)n3-c3ccc(Br)cc3)cc2c1C | 1.2 | -4.9 | 3.2 | -14.4 | 49.6* | -1.9 | 44.1*
COc1ccc(CCNS(=O)(=O)c2ccc(Cl)cc2)cc1OC | 19.8 | -25.5 | . | . | -3.2 | . | .
CC(C)n1cc(/C=C/c2cc[n+](C)cc2)c2ccccc21 | -4.1 | -11.5 | . | . | 9.6 | . | .
Cc1cc(NC(=O)COC(=O)C2CC(=O)N(c3ccc(Cl)cc3)C2)no1 (configuration not stated) | 5.5 | 11.4 | . | . | 0.4 | . | .
COc1ccccc1N1CCN(CCCCOc2c(OC)cccc2OC)CC1 | -4.0 | -19.1 | . | . | 0.4 | . | .
CC(=O)c1cccc(NC(=O)c2ccc([N+](=O)[O-])o2)c1 | -57.5 | . | . | . | . | . | .
Cc1csc2ncnc(NC3CCN(Cc4ccccc4)CC3)c12 | -19.6 | -25.6 | 60.7* | . | 22.9* | 54.9* | 14.1
CCOc1ccc(-n2c(-c3ccc(Br)cc3)c[n+]3c2CCCCC3)cc1 | -7.2 | 21.5 | 79.2* | 0.8 | 28.8* | 96.0* | 21.1
COc1ccc(Nc2c3ccccc3nc3ccccc23)cc1 | -54.8 | -5.2 | . | . | 73.6* | . | 31.1*
CCCC(=O)Nc1nc2ccc(S(=O)(=O)N3CCCCC3)cc2s1 | 27.2 | 48.8 | 78.7* | 78.9* | 53.6* | 79.6* | 58.7*
CCOc1ccc(-c2c(C(=O)N/N=C/c3ccc(Cl)cc3)nnn2-c2nonc2N)cc1 | -11.3 | -29.1 | . | . | -0.3 | . | .
Fc1ccc(NC(=S)N2CCOCC2)cc1Cl | 22.6 | 6.1 | 100.3* | -14.4 | 58.1* | 96.6* | 7.9
COc1ccc(C2C(=O)c3ccccc3C2=O)c(OC)c1 | -265.4 | -21.9 | -0.7 | -10.2 | 1.0 | -1.6 | .
CCN(CC)c1ccc2cc(C(C)=O)c(=O)oc2c1 | -30.2 | -6.9 | 5.0 | -16.8 | 2.4 | -1.6 | .
Cc1[nH]c2ccc(-c3n[nH]c(=S)n3-c3ccccc3)cc2c1C | 6.1 | -31.6 | 2.8 | -14.9 | 49.4* | -1.9 | 32.1*
CCOc1ccccc1NC(=O)Nc1ccc(Br)cc1C | 21.3 | -10.7 | 4.3 | 18.5 | -1.4 | 0.8 | .
CC(=O)Nc1ccc(NS(=O)(=O)c2ccc(CN3C(=O)c4cccnc4C3=O)cc2)cc1 | -24.3 | -7.6 | . | . | 6.0 | . | .
CN1c2cccc3cccc(c23)N(C)C1c1cccs1 | -1.3 | -40.7 | 9.3 | -0.3 | 23.6* | 0.4 | 3.0
N#C/C(=N/Nc1ccc(OC(F)(F)F)cc1)C(N)=S | -71.3 | -61.2 | 68.0* | . | 28.1* | 49.6* | 34.8*
Cc1cnc(C(=O)Nc2cccc3cccnc23)cn1 | -24.9 | -0.8 | 33.5* | 73.7* | 91.4* | 89.6* | 18.1
COc1ccc2[nH]c3c4c(ccc3c2c1)C(=O)C=CC4=O | . | -21.8 | 7.7 | . | 56.7* | 45.8* | 9.7
